Measurements reported in ChEMBL document CHEMBL1961873, “Compounds: GSK PKIS; Assays: Nanosyn kinase panel” (2012).

What was measured:
[1] = molecular target: Serine/threonine-protein kinase MRCK alpha (Homo sapiens) (UniProt Q5VT25); details: at 0.1 µM
[2] = molecular target: Serine/threonine-protein kinase MRCK alpha (Homo sapiens) (UniProt Q5VT25); details: at 1 µM
[3] = molecular target: Serine/threonine-protein kinase MRCK beta (Homo sapiens) (UniProt Q9Y5S2); details: at 0.1 µM
[4] = molecular target: Serine/threonine-protein kinase MRCK beta (Homo sapiens) (UniProt Q9Y5S2); details: at 1 µM
[5] = molecular target: Ribosomal protein S6 kinase alpha-5 (Homo sapiens) (UniProt O75582); details: at 0.1 µM
[6] = molecular target: Ribosomal protein S6 kinase alpha-5 (Homo sapiens) (UniProt O75582); details: at 1 µM
[7] = molecular target: Ribosomal protein S6 kinase alpha-4 (Homo sapiens) (UniProt O75676); details: at 0.1 µM
[8] = molecular target: Ribosomal protein S6 kinase alpha-4 (Homo sapiens) (UniProt O75676); details: at 1 µM
[9] = molecular target: Ribosomal protein S6 kinase beta-1 (Homo sapiens) (UniProt P23443); details: at 0.1 µM
[10] = molecular target: Ribosomal protein S6 kinase beta-1 (Homo sapiens) (UniProt P23443); details: at 1 µM
[11] = molecular target: T1, 3-phosphoinositide-dependent protein kinase 1 (Homo sapiens) (UniProt O15530); details: at 0.1 µM;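 note: values are mean inhibition of PDK1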
T1 sequence (whole entry): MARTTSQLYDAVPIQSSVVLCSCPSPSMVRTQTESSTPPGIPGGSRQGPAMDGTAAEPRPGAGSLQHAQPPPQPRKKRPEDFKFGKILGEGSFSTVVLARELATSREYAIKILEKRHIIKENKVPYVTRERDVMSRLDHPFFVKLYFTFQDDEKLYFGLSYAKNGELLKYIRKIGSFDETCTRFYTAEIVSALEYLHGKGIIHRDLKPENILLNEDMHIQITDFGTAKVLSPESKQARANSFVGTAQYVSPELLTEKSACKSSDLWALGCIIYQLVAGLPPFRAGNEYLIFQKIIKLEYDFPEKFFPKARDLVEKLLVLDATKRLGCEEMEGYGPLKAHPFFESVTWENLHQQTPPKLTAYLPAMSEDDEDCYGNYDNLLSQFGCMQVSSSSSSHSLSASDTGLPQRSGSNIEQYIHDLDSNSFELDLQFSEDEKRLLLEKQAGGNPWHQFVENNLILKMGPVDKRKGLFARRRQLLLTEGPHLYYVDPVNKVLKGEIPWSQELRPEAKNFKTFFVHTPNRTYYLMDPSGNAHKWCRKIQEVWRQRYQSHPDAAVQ

[12] = molecular target: cAMP-dependent protein kinase catalytic subunit alpha (Homo sapiens) (UniProt P17612); details: at 0.1 µM
[13] = molecular target: cAMP-dependent protein kinase catalytic subunit alpha (Homo sapiens) (UniProt P17612); details: at 1 µM
[14] = molecular target: Protein kinase C alpha type (Homo sapiens) (UniProt P17252); details: at 0.1 µM
[15] = molecular target: Protein kinase C alpha type (Homo sapiens) (UniProt P17252); details: at 1 µM
[16] = molecular target: Protein kinase C beta type (Homo sapiens) (UniProt P05771); details: at 0.1 µM
[17] = molecular target: Protein kinase C beta type (Homo sapiens) (UniProt P05771); details: at 1 µM
[18] = molecular target: Protein kinase C eta type (Homo sapiens) (UniProt P24723); details: at 0.1 µM
[19] = molecular target: Protein kinase C eta type (Homo sapiens) (UniProt P24723); details: at 1 µM
[20] = molecular target: Protein kinase C gamma type (Homo sapiens) (UniProt P05129); details: at 0.1 µM;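 note: values are mean percent inhibition of PKC gamma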

Chain of Ribosomal protein S6 kinase alpha-4 (Homo sapiens) (O75676 whole entry, looked up): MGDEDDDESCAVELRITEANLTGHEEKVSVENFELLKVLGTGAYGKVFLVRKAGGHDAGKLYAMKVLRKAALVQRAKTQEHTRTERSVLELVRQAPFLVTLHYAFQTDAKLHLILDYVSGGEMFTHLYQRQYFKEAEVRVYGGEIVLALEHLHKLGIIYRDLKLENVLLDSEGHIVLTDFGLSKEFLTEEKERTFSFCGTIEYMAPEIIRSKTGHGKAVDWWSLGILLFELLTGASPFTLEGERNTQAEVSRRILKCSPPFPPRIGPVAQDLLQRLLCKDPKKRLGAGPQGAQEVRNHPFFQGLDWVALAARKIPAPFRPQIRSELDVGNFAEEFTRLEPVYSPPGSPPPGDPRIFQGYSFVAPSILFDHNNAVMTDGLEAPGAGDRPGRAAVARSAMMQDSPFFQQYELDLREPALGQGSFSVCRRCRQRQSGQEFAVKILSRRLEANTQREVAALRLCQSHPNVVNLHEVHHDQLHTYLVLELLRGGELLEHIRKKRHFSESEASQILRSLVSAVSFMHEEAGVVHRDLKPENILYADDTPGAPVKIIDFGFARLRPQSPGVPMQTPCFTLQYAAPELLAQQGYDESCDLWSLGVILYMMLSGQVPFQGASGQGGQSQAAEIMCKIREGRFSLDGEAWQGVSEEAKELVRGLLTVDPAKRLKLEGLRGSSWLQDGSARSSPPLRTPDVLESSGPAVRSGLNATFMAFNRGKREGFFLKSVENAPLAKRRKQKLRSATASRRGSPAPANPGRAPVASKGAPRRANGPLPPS
Chain of Serine/threonine-protein kinase MRCK beta (Homo sapiens) (Q9Y5S2 whole entry): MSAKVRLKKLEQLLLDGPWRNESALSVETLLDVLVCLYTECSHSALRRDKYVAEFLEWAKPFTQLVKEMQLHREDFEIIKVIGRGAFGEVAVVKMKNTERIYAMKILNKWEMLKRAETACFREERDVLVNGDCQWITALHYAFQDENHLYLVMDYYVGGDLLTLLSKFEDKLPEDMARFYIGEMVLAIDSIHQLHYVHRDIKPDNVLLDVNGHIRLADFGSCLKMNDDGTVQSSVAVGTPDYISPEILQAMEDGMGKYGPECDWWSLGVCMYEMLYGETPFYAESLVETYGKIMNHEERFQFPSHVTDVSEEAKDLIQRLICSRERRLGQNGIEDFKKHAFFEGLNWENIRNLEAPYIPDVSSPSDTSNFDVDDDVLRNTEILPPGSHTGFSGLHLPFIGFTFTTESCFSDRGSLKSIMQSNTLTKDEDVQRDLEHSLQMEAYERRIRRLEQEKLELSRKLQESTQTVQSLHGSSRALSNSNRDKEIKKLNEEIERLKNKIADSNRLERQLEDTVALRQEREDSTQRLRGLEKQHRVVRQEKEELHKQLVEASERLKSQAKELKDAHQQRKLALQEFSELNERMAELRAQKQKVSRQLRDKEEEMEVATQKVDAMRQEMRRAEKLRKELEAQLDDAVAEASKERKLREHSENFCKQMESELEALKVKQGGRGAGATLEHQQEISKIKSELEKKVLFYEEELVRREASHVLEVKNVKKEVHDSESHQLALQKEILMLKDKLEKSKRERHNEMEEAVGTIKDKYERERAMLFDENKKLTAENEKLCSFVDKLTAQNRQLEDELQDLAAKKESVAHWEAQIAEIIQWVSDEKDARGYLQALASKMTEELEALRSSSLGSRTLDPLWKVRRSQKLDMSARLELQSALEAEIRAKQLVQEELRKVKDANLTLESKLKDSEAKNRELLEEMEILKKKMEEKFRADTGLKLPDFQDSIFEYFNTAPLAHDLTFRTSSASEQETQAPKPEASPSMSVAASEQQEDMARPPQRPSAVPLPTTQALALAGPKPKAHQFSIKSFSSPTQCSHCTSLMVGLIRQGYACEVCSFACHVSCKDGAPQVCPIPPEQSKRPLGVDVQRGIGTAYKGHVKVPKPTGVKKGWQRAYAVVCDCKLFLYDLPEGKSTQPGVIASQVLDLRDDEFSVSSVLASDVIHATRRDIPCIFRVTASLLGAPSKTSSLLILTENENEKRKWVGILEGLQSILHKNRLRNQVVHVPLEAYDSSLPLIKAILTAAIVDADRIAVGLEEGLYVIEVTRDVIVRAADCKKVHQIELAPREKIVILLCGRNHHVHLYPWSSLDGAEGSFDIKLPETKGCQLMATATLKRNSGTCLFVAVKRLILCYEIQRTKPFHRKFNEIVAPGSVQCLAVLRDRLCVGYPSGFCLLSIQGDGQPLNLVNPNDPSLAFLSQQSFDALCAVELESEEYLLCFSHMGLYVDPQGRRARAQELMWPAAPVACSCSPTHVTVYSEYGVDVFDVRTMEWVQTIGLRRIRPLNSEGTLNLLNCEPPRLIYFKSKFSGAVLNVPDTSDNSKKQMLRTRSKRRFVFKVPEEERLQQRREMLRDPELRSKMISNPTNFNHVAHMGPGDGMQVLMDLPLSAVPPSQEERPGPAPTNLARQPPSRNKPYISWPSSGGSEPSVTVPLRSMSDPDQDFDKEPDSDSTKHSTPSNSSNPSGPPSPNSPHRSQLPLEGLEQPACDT
Chain of Ribosomal protein S6 kinase alpha-5 (Homo sapiens) (O75582 whole entry, looked up): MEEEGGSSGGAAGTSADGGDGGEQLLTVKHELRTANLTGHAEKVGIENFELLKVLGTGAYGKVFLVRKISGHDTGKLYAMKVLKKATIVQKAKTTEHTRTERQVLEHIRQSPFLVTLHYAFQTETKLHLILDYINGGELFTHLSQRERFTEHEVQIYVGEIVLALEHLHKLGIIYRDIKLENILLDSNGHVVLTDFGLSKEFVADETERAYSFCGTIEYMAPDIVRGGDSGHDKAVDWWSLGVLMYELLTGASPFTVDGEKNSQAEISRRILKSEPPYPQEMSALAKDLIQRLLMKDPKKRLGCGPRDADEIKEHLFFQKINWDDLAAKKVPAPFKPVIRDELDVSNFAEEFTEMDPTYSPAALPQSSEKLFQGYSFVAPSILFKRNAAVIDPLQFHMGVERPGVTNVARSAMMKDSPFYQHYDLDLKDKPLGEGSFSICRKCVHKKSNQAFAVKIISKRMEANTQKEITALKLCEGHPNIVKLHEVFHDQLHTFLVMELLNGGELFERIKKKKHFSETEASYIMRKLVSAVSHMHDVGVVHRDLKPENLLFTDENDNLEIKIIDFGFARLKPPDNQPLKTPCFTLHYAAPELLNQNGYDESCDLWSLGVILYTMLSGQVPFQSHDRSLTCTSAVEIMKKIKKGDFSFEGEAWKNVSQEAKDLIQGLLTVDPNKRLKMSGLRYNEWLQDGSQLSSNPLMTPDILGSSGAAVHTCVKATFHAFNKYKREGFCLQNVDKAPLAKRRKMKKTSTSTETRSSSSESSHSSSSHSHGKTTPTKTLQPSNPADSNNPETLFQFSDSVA
Chain of Ribosomal protein S6 kinase beta-1 (Homo sapiens) (P23443 whole entry, looked up): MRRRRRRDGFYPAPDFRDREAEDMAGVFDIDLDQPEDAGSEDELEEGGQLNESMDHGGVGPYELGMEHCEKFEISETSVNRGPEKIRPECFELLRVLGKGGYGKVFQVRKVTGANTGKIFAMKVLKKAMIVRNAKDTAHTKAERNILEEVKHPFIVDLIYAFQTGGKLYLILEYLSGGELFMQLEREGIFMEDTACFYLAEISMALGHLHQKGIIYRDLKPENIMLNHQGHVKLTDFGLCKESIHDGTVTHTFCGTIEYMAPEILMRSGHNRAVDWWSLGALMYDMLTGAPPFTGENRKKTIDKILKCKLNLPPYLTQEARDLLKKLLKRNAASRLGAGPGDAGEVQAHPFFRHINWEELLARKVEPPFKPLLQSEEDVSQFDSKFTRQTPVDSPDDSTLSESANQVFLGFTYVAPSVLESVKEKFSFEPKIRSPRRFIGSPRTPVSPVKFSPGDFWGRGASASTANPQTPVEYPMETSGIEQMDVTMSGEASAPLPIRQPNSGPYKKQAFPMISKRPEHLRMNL

SMILES | inhibition [1] | inhibition [2] | inhibition [3] | inhibition [4] | inhibition [5] | inhibition [6] | inhibition [7] | inhibition [8] | inhibition [9] | inhibition [10] | inhibition [11] | inhibition [12] | inhibition [13] | inhibition [14] | inhibition [15] | inhibition [16] | inhibition [17] | inhibition [18] | inhibition [19] | inhibition [20]
CCCN1CCC=C(c2ccc(Nc3nc(Nc4ccccc4C(N)=O)c4cc[nH]c4n3)c(C)c2)C1 | 5.2% | 9.75% | 0.66% | 4.44% | 4.46% | 6.4% | 1.37% | 5.28% | 0.98% | 6.39% | -0.1% | 2.92% | 2.79% | 0.33% | 6.13% | -0.14% | -0.64% | 5.56% | 4.73% | 3.41%
NC(=O)c1cccc(Nc2nccc(Nc3cccc4[nH]ncc34)n2)c1 | -0.16% | 2.18% | 0.71% | 3.5% | -3.36% | 2.78% | -1.85% | 1.24% | -1.61% | 4.1% | -1.42% | 7.26% | 10.7% | -0.39% | 14.6% | 0.67% | 2.07% | -3% | 5.2% | 0.25%
CCn1c(-c2nonc2N)nc2cncc(C(=O)N3CC[C@H](N)C3)c21 | 14.5% | 68.7% | 23.1% | 67.2% | 67.9% | 81.4% | 44.5% | 74.3% | 32.9% | 80.3% | 9.36% | 49.1% | 82.2% | 5.69% | 45.5% | 43.9% | 74.5% | 51.2% | 88.3% | 6.77%
NCc1ccc(-c2nc(-c3ccc(Cl)c(O)c3)c(-c3ccncc3)[nH]2)cc1 | 0.67% | -0.06% | -1.19% | 1.3% | 0.16% | 2.56% | -0.59% | 2.82% | 0.03% | 0.71% | 2.25% | 1.31% | 3.95% | 0.75% | 2.46% | 5.37% | 27.9% | 1.93% | 3.81% | 0.36%
CCn1c(-c2nonc2N)nc2c(N3CCCC3)nccc21 | -0.27% | 5.42% | -0.1% | 2.55% | -0.19% | 11.2% | -0.68% | 3.67% | -0.49% | 8.23% | -1.76% | -0.34% | 1.34% | -0.23% | 0.84% | 0.38% | 13.4% | 1.82% | 11.2% | -1.48%
CS(=O)(=O)CCN(CC#N)Cc1ccc(-c2ccc3ncnc(Nc4ccc(OCc5cccc(F)c5)c(Cl)c4)c3c2)o1 | -0.15% | -1.53% | -0.05% | -0.09% | 0.54% | -1.33% | 1.06% | 1.76% | 0.1% | 0.27% | 0.12% | -3.08% | -3.11% | -3.93% | -3.34% | -0.34% | -1.95% | 2.38% | 1.49% | -0.22%
Fc1cccc(COc2ccc(Nc3ncnc4cc(-c5ccc[nH]5)sc34)cc2Cl)c1 | -0.43% | -1.14% | 0.61% | 0.75% | 0.34% | 0.11% | 3.11% | 4.08% | 0.99% | 1.05% | 1.86% | -2.47% | -0.52% | -3.29% | -1.9% | 1.37% | 0.9% | 2.87% | 4.5% | 3.21%
Cc1ccc(NC(=O)c2ccnc(N3CCCC3)c2)cc1-c1ccc(C(=O)NCC2CC2)cc1 | 1.01% | -0.76% | 1.8% | 2.5% | 2.8% | 2.72% | 3.43% | 8.63% | 1.53% | 2.76% | 2.23% | -2.06% | -0.65% | -2.31% | -0.77% | 0.1% | -1.68% | 5.39% | 2.22% | 1.09%
COc1cc2ncn(-c3cc(OCc4ccccc4Cl)c(C(N)=O)s3)c2cc1OC | -0.28% | 2.18% | 0.86% | 1.67% | -5.34% | -5.25% | 0.79% | 3.02% | 0.47% | 0.64% | 7.8% | -0.08% | -0.94% | 0% | 1.42% | 0.65% | 0.68% | 1.47% | 2.19% | -0.07%
CCn1c(-c2nonc2N)nc2ccncc21 | 1.72% | 1.13% | 0.86% | 0.41% | 1.63% | 2.9% | 0.33% | 2.82% | 1.28% | 3.8% | 2.45% | 0.35% | 1.02% | 0.39% | 0.41% | -0.82% | 1.95% | 1.11% | 5.32% | -2.41%
COc1cc(C=NNc2ncnc3c2cnn3-c2ccccc2)ccc1O | 0.09% | 3.38% | 1.02% | 2.48% | -3.81% | -1.13% | 1.6% | 4.55% | 2.72% | 10.3% | 3.92% | 1.37% | 1.88% | 0.49% | 3.62% | 1.19% | 4.02% | 3.68% | 0.52% | 1.8%
CS(=O)(=O)CCNCc1ccc(-c2ccc3ncnc(Nc4ccc(OCc5cccc(F)c5)c(C(F)(F)F)c4)c3c2)o1 | -0.31% | 1.73% | -0.15% | 0.67% | 9.28% | 8.53% | 2.67% | 2.44% | 1.58% | 2.22% | 2.02% | 1.79% | 2.53% | 1.25% | 1.29% | 0.59% | 1.62% | 4.51% | 4.84% | 1.87%
O=C1NC(=O)C(c2ccccc2Cl)=C1Nc1cccc(O)c1 | 0.28% | -0.35% | 1.4% | 3.99% | 2.66% | 5.41% | 1.39% | 3.42% | 1.47% | 0.61% | 0.81% | 1.52% | 2.92% | 0.83% | 3.41% | 0.31% | 5.5% | 2.05% | 5.24% | -3.81%
